The target in assay [1] is Glucocorticoid receptor (Homo sapiens) (UniProt P04150). In words: ATG_GR_TRANS: Attagene TRANS-FACTORIAL HepG2 Assay for human Glucocorticoid Receptor (GR) (AID 2282978; active means hit-call score of the fitted dose curve at least 0.9, where 1 is the maximum;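 further: activators score as hits since higher reporter transcript over DMSO is fitted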). To be noted: HepG2 Attagene TRANS GR reporter, mRNA transcription. In outline: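 Multiplexed TRANS reporter system, HepG2; 24 h exposure; RNA → oligo(dT) RT → reporter-specific PCR → 6-FAM primer extension → HpaI cut → CE fluorescence. Gain-of-signal vs DMSO.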

Assay [2] concerns the target Oxysterols receptor LXR-beta (Homo sapiens) (UniProt P55055). Description: ATG_LXRb_TRANS: Attagene TRANS-FACTORIAL HepG2 Assay for human Liver X Receptor beta (LXRb) (AID 2282981; active means hit-call score of the fitted dose curve at least 0.9, where 1 is the maximum). To be noted: HepG2 Attagene TRANS GAL4-LXRb reporter, mRNA. In outline: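 HepG2 cells transiently transfected with GAL4-UAS reporter units for chimeric NR-Gal4 proteins, dosed for 24 h. Reporter transcripts measured by RT-PCR and capillary electrophoresis; gain-of-signal fitting relative to DMSO.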

Assay [3] has as its target Transcriptional activator Myb (Homo sapiens) (UniProt P10242). Description: ATG_Myb_CIS: Attagene CIS-FACTORIAL HepG2 Assay for human Myeloblastosis (Myb) Proto-Oncogene Transcription Factor (AID 2282986). The settings on record: HepG2 Attagene CIS-FACTORIAL Myb reporter transcription; actives raise or lower the signal. In outline: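 Endogenous transcription factor activity at a Myb-responsive cis element is reported in human liver HepG2 cells after 24 h chemical treatment. Reporter mRNA is detected by RT-PCR and capillary electrophoresis fluorescence, with DMSO as baseline.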

Assay [4] addresses Nuclear respiratory factor 1 (Homo sapiens) (UniProt Q16656). Description: ATG_NRF1_CIS: Attagene CIS-FACTORIAL HepG2 Assay for human Nuclear Respiratory Factor 1 (NRF1) Orphan Gene (AID 2282987). To be noted: HepG2 NRF1 cis-element reporter, Attagene multiplex; actives raise or lower the signal. The procedure, abridged:
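Human hepatoma HepG2 cells carrying transfected promoter-regulated reporter units were incubated with test chemicals for 24 h. Reporter transcripts were measured by RT-PCR plus capillary electrophoresis, and endpoints derived by bidirectional fitting with DMSO as baseline.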

Assay [5] in a line: ATG_NFI_CIS: Attagene CIS-FACTORIAL HepG2 Assay for human Nuclear Factor I (NFI) (AID 2282989). The settings on record: HepG2 cis-regulatory reporter, NFI response element transcription; actives raise or lower the signal. In outline: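 Transfected HepG2 liver cells, exposed 24 h, supplied total RNA for oligo(dT) reverse transcription and reporter-specific PCR. Labelled, HpaI-cut fragments were sized by capillary electrophoresis; DMSO set the baseline for bidirectional fitting.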

The target of assay [6] is Myc proto-oncogene protein (Homo sapiens) (UniProt P01106). Description: ATG_Myc_CIS: Attagene CIS-FACTORIAL HepG2 Assay for human Myelocytomatosis (Myc) Proto-Oncogene Transcription Factor (AID 2282990). To be noted: HepG2, Attagene cis-reporter transcription factor activity; actives raise or lower the signal. In outline: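 Fluorescence intensity of reporter-specific cDNA fragments, separated by capillary electrophoresis, gives the signal. Transfected HepG2 cells carrying cis-promoter reporter constructs are incubated with compound for 24 h; DMSO serves as baseline.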

A short description of assay [7]: ATG_NRF2_ARE_CIS: Attagene CIS-FACTORIAL HepG2 Assay for human Nuclear Factor Erythroid 2 Related Factor 2 (NFR2) response to Antioxidant Response Elements (ARE) (AID 2282992).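 On AC50: reporter mRNA level measured by RT-PCR and capillary electrophoresis fluorescence.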 To be noted: HepG2 Attagene ARE/NRF2 reporter, transcription factor activity; actives raise or lower the signal. The procedure, abridged: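 HepG2 cells transiently transfected with multiplexed cis-regulated reporter transcription units measure endogenous transcription factor activity. Reporter mRNA at 24 h is quantified by RT-PCR, fluorescent labelling and capillary electrophoresis, with bidirectional fitting relative to DMSO.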

The nature of assay [8]: ATG_Oct_MLP_CIS: Attagene CIS-FACTORIAL HepG2 Assay for human Octamer-Binding Transcription Factor (Oct) (AID 2282993). The settings on record: HepG2 Attagene cis-factorial Oct reporter, mRNA; actives raise or lower the signal. In outline: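 Using HepG2 cells bearing transfected cis-reporter constructs, mRNA induction was read after 24 h by fluorescent RT-PCR and capillary electrophoresis, with DMSO defining baseline for gain- or loss-of-signal fits.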

The target of assay [9] is Cellular tumor antigen p53 (Homo sapiens) (UniProt P04637). Description: ATG_p53_CIS: Attagene CIS-FACTORIAL HepG2 Assay for human p53 Transcription Factor (AID 2282994). To be noted: HepG2 p53 cis-element reporter, Attagene mRNA; actives raise or lower the signal. In outline:
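HepG2 cells transiently transfected with multiplexed cis-regulated reporter transcription units read endogenous TF activity. After 24 h compound exposure, reporter mRNA was quantified by RT-PCR, fluorescent labelling, HpaI digestion and capillary electrophoresis; bidirectional fits versus DMSO baseline.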

A short description of assay [10]: BSK_3C_TissueFactor: BioMAP Diversity Plus: 3C Assay for Tissue Factor Biomarker Activity (AID 2282997). The settings on record: BioMAP 3C HUVEC, tissue factor biomarker readout; actives raise or lower the signal. The procedure, abridged: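 Dosing of human umbilical vein endothelial cells preceded a 24 h incubation. Tissue Factor was then read by ELISA, with increases and decreases both scored relative to DMSO controls.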

Assay [11] can be described thus: BSK_3C_uPAR: BioMAP Diversity Plus: 3C Assay for Urokinase-type plasminogen activator receptor (uPAR) Biomarker Activity (AID 2282998). The settings on record: BioMAP 3C HUVEC, uPAR biomarker ELISA; actives raise or lower the signal. The procedure, abridged:
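In this endothelial cell-based assay, human umbilical vein primary cells were treated with chemicals and harvested at 24 h. uPAR was quantified using ELISA, with gains or losses fitted relative to DMSO controls.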

The nature of assay [12]: BSK_3C_VCAM1: BioMAP Diversity Plus: 3C Assay for Vascular cell adhesion molecule 1 (VCAM1) Biomarker Activity (AID 2282999). The settings on record: BioMAP 3C HUVEC, VCAM1 ELISA, cytokine-stimulated; actives raise or lower the signal. The procedure, abridged:
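Human umbilical vein endothelial cells (3C system), biomarker read by ELISA 24 h after dosing; bidirectional fit against DMSO baseline. Cytotoxicity tracked by SRB total-protein staining in parallel cultures at biomarker time.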

A short description of assay [13]: ATG_NF_kB_CIS: Attagene CIS-FACTORIAL HepG2 Assay for human Nuclear Factor Kappa B (NF-kB) (AID 2282991). The settings on record: HepG2 Attagene cis-factorial NF-kB reporter mRNA; actives raise or lower the signal. In outline:
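Multiplexed cis-reporter assay in transiently transfected HepG2. 24 h treatment; RNA isolated, RT-PCR, labelled fragments resolved by CE. DMSO baseline.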

The target of assay [14] is Bile acid receptor (Homo sapiens) (UniProt Q96RI1). Description: ATG_FXR_TRANS: Attagene TRANS-FACTORIAL HepG2 Assay for Farnesoid X Receptor (FXR) (AID 2282979; active means hit-call score of the fitted dose curve at least 0.9, where 1 is the maximum;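 further: hits raise reporter mRNA above DMSO so AC50 marks FXR activation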). The settings on record: HepG2 Attagene TRANS FXR-GAL4 reporter transcription. The procedure, abridged: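 Reporter transcripts from transfected HepG2 cells were measured 24 h after dosing, using RT-PCR with capillary electrophoresis of 6-FAM-labelled fragments. The read-out reflects activity of exogenous FXR-Gal4 chimera on GAL4-UAS units, with induction relative to DMSO.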

The target of assay [15] is Oxysterols receptor LXR-alpha (Homo sapiens) (UniProt Q13133). Description: ATG_LXRa_TRANS: Attagene TRANS-FACTORIAL HepG2 Assay for human Liver X Receptor alpha (LXRa) (AID 2282980; active means hit-call score of the fitted dose curve at least 0.9, where 1 is the maximum). The settings on record: HepG2 Attagene TRANS reporter, LXRa transactivation. In outline: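 Chemical-induced reporter mRNA measured by RT-PCR with fluorescent labelling and capillary electrophoresis after 24 h dosing of transiently transfected HepG2 cells expressing exogenous NR-Gal4 chimeras; increases scored against DMSO baseline.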

Assay [16] has as its target Hepatocyte nuclear factor 4-alpha (Homo sapiens) (UniProt P41235). Description: ATG_HNF4a_TRANS: Attagene TRANS-FACTORIAL HepG2 Assay for human Hepatocyte Nuclear Factor 4 alpha (HNF4a) (AID 2282982; active means hit-call score of the fitted dose curve at least 0.9, where 1 is the maximum). To be noted: HepG2 HNF4a transactivation reporter, mRNA readout. The procedure, abridged: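 HepG2 cells transiently transfected with HNF4a-Gal4 chimera and GAL4-UAS reporter units, dosed for 24 h. Reporter mRNA measured by RT-PCR, fluorescent primer extension and capillary electrophoresis; gain-of-signal fitted relative to DMSO.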

The target of assay [17] is Nuclear receptor subfamily 4 group A member 2 (Homo sapiens) (UniProt P43354). Description: ATG_NURR1_TRANS: Attagene TRANS-FACTORIAL HepG2 Assay for human Nuclear Receptor Related Protein 1 (NURR1) (AID 2282985; active means hit-call score of the fitted dose curve at least 0.9, where 1 is the maximum). To be noted: HepG2 Attagene TRANS reporter, mRNA readout. The procedure, abridged:
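HepG2 cells transiently transfected with NURR1-Gal4 chimera and GAL4-UAS reporter units; after 24 hr compound exposure, reporter mRNA quantified by RT-PCR and capillary electrophoresis; gain of signal fitted against DMSO.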

Results on six molecules are retold here after PubChem BioAssay (EPA / NIEHS).

SMILES strings stand for the structures. Records with an inconclusive call do not appear. Activity calls are given as the source filed them. How the source made its calls, unless noted: active means hit-call score of the fitted dose curve at least 0.9, where 1 is the maximum; inactive means score below 0.9.

Chain of Myc proto-oncogene protein (Homo sapiens) (P01106 whole entry, looked up, the tested form may be a part): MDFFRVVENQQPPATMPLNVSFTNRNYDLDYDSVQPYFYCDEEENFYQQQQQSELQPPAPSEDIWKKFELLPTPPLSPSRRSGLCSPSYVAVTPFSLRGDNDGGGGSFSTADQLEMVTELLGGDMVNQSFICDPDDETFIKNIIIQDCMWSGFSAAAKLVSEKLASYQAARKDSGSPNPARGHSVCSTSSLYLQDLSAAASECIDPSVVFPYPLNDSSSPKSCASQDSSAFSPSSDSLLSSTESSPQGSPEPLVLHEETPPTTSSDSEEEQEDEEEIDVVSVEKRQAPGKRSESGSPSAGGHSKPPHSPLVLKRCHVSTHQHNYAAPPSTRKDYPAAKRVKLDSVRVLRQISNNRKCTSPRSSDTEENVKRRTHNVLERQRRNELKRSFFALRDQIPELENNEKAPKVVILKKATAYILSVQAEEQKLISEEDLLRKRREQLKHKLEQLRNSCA
Chain of Transcriptional activator Myb (Homo sapiens) (P10242 whole entry, looked up): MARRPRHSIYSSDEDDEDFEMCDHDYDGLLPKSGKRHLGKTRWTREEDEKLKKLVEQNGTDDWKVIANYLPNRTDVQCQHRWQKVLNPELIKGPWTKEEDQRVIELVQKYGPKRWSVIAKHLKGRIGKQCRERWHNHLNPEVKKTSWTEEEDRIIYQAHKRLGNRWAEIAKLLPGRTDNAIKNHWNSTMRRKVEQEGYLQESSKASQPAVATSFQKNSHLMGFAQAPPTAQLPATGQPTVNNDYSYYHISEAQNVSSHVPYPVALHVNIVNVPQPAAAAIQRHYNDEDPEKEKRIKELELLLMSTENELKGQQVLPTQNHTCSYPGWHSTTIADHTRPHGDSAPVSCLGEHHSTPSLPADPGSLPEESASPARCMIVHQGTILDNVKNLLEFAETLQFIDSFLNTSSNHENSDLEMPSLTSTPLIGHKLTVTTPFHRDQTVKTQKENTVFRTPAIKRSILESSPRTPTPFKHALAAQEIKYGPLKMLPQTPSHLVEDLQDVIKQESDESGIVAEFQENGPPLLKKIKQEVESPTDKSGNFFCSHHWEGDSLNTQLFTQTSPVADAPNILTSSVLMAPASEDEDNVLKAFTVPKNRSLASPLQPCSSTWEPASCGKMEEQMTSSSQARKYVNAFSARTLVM
Chain of Nuclear respiratory factor 1 (Homo sapiens) (Q16656 whole entry, looked up): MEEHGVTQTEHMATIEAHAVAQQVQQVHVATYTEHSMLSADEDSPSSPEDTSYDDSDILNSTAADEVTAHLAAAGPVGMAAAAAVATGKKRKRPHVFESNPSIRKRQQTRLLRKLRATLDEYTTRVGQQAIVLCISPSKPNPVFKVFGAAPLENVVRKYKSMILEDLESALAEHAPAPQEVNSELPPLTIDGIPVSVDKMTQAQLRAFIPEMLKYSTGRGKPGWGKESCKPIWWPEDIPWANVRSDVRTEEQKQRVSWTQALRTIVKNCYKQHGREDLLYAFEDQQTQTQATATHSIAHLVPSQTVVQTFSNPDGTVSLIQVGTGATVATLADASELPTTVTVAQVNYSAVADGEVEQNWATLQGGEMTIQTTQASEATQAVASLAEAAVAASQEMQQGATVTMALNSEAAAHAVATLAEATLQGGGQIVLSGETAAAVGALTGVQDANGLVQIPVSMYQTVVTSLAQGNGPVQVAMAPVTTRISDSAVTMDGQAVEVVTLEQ
Chain of Oxysterols receptor LXR-beta (Homo sapiens) (P55055 whole entry, looked up, the tested form may be a part): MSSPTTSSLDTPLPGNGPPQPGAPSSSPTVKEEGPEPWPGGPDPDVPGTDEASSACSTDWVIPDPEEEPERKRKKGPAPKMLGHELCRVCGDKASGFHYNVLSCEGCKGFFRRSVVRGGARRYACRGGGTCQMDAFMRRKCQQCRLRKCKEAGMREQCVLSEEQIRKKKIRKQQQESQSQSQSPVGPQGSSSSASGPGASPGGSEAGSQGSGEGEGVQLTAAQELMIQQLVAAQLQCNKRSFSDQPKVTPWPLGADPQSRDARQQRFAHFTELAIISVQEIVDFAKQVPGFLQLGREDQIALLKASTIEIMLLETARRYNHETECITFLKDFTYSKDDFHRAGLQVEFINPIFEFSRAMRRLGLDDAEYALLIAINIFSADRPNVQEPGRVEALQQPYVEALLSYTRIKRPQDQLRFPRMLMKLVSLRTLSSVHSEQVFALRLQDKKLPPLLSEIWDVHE
Chain of Cellular tumor antigen p53 (Homo sapiens) (P04637 whole entry, looked up): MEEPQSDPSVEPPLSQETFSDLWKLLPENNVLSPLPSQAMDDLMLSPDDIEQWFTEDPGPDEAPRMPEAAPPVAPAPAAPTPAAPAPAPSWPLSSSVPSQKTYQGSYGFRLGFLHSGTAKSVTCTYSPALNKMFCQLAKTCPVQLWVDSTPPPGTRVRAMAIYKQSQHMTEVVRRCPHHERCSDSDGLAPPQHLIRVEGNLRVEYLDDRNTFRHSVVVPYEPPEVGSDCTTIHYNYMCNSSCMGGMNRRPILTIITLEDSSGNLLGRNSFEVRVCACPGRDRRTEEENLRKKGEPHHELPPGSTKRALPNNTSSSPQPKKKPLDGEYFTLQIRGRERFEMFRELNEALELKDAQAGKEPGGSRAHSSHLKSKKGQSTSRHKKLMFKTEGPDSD
Chain of Nuclear receptor subfamily 4 group A member 2 (Homo sapiens) (P43354 whole entry, looked up, the tested form may be a part): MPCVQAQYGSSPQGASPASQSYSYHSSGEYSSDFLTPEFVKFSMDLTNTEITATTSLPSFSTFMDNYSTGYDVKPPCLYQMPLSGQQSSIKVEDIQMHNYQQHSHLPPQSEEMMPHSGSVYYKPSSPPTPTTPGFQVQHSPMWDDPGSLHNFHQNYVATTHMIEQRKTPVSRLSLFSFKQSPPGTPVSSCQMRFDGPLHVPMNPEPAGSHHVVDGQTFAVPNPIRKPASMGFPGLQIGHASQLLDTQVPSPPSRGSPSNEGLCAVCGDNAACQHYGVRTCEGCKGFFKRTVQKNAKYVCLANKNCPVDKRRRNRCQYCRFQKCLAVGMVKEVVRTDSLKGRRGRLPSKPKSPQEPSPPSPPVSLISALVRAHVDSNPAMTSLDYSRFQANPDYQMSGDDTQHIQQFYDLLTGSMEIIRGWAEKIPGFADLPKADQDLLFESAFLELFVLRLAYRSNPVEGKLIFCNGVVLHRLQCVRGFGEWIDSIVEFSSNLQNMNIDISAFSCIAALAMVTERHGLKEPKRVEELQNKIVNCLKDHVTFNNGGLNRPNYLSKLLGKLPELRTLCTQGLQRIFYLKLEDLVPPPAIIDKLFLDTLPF
Chain of Hepatocyte nuclear factor 4-alpha (Homo sapiens) (P41235 whole entry, looked up, the tested form may be a part): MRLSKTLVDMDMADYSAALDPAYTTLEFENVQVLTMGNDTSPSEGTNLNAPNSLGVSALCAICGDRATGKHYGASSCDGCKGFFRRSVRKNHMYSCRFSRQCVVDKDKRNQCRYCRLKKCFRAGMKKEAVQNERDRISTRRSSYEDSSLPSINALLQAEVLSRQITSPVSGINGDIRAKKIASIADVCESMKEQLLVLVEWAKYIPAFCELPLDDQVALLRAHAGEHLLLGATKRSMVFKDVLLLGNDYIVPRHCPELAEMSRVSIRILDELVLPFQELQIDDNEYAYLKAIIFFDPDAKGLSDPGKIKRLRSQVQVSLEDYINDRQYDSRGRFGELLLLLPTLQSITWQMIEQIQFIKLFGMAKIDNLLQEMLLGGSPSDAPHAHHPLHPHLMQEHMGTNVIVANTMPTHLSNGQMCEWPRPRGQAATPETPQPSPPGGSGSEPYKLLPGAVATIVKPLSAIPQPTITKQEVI
Chain of Bile acid receptor (Homo sapiens) (Q96RI1 whole entry, looked up, the tested form may be a part): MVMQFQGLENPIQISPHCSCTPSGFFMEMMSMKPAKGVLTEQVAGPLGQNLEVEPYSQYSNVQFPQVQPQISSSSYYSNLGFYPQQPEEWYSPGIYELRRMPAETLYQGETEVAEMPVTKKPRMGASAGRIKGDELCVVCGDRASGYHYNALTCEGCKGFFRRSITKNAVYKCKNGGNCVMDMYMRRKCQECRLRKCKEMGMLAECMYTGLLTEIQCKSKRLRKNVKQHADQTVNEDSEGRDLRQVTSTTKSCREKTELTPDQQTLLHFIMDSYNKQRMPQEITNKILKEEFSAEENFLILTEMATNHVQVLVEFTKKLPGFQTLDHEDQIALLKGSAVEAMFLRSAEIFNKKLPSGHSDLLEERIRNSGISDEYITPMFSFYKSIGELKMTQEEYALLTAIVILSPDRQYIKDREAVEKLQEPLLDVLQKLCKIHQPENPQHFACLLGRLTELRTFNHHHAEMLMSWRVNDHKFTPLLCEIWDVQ
Chain of Oxysterols receptor LXR-alpha (Homo sapiens) (Q13133 whole entry, looked up, the tested form may be a part): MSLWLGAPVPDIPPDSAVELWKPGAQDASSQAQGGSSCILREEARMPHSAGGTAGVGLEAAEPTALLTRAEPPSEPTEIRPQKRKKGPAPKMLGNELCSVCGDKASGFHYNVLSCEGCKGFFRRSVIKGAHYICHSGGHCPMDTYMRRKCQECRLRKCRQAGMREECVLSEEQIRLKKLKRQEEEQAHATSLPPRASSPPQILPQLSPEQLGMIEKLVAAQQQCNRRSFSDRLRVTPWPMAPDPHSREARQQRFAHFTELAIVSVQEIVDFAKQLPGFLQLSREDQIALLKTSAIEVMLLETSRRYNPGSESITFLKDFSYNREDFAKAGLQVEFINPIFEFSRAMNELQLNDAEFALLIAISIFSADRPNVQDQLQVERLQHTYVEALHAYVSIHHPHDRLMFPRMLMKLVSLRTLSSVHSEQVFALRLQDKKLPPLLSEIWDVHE

Consider `Cc1ccc(N=CN(C)C=Nc2ccc(C)cc2C)c(C)c1`, for which the result in assay [1], in assay [2], in [3], in assay [4], in assay [5] and in assay [6] was inactive. The call in [7], in assay [8] and in [9] was inactive. For the same molecule, the figures for the AC50 in assay [10], in assay [11] and in assay [12] were 32 µM (active), 37.6 µM (active) and 16.4 µM (active), respectively.
Consider `O=C(O)c1c(Cl)ccc2cc(Cl)cnc12`, for which the molecule was called inactive in [2], in assay [3], in assay [4], in assay [5], in [6] and in assay [13]. Also, the molecule was called inactive in [7], in assay [8], in [10], in [11] and in assay [12].
Turning to `O=P(O)(O)CCCl`, the molecule was called inactive in assay [14], in [15], in assay [2], in assay [16], in assay [17] and in [3]. The molecule was classed as inactive in [4], in assay [5], in [6], in [13], in assay [7] and in assay [8]. The molecule was called inactive in assay [9], in [10], in assay [11] and in [12].
Regarding `CCCCC(O)(Cn1cncn1)c1ccc(Cl)cc1Cl` (centres undefined), the outcome in [17], in assay [3], in assay [4], in assay [5], in [6] and in assay [13] was inactive. Further, the molecule was classed as inactive in [9], in assay [10] and in assay [12]. Moreover, the AC50 (commonly the midpoint of the concentration-response curve, whichever way the signal moves) in [7] was 20.8 µM (active); in assay [8] it was 62.5 µM (active); in assay [11], 36.5 µM (active).
`Clc1nc(Cl)nc(Nc2ccccc2Cl)n1`: the molecule was called inactive in assay [2], in [17], in assay [3], in [4], in assay [5] and in [6]. The result in assay [13], in assay [8], in [9], in assay [10], in assay [11] and in [12] was inactive. The AC50 in assay [7] was 29.4 µM (active).
On to `CCC(C)n1c(=O)[nH]c(C)c(Br)c1=O` (centres undefined), for which the molecule was classed as inactive in [14], in assay [2], in assay [16], in [17], in assay [3] and in assay [4]. In addition, the molecule was classed as inactive in assay [5], in assay [6], in assay [13], in [7], in assay [8] and in [9]. Further, the result in [10], in [11] and in assay [12] was inactive.
